Compound activity (PubChem BioAssay)
The list is not random: actives were taken first. Their share in the collection is about 21%.
CHX counter = affects cycloheximide protein synthesis inhibition readout, counter-screen. cell reporter, cycloheximide protein synthesis inhibition counterscreen. max response, %. hit rate 12% among 300,000; in the data active = max response mostly above about 13%, no sharp cut-off; inactive = mostly below about 14%; note: read at 38.3 µM for the half of the compounds with a filed dose
Pf growth 96h = P. falciparum growth inhibition at 96 hour, primary screen for plastid delayed-death inhibitors; P. falciparum luciferase reporter growth, 96 h; Potency, µM (highest dose often 28.7 µM), usual class: inhibitors; hit rate 6.9% among 320,000
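Erythrocytes infected with luciferase-expressing P. falciparum were dispensed at 2% hematocrit and 0.05% parasitemia (final), then incubated with compounds 96 hours at 37 C in 5% CO2. Luminescence after detection reagent addition reported growth.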
Pf growth 48h = inhibits P. falciparum growth in the first generation, 48 h | AID 504832 | hit rate 5.9% among 310,000 | P. falciparum luciferase growth in erythrocytes, 48 h | Potency, µM (titrated, usually from 28.7 µM), most hits filed as inhibitors
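Erythrocytes infected with P. falciparum carrying an integrated firefly luciferase reporter (2% hematocrit, 0.1% parasitemia final) were exposed to compounds in RPMI 1640 with 0.5% Albumax at 37 C, 5% CO2. Growth inhibition was scored as reduced luminescence.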
Shiga inhibitor = Shiga toxin inhibition; AID 2315; hit rate 9.2% among 290,000; Vero cells, Shiga toxin protein synthesis inhibition reporter; inhibition, % at 38.7 µM; in the data active = inhibition mostly above about 28%, no sharp cut-off; inactive = mostly below about 43%
NS1 inh = blocks influenza NS1 protein function; hit rate 0.4% among 270,000; Potency, µM (highest dose often 46.1 µM); calls by dose curve; note: actives are rising curves; nearly all actives have a fitted effect of over 50% in size
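Growth recovery, yeast-based: influenza A NS1 expressed in S. cerevisiae causes slow growth, and suppressors are detected by OD600. The parent strain without NS1 is used as positive control.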
A number is an active result; . = inactive; ? = inconclusive; / = not tested or not shown; [ ] = dose if it differs, or a comment. Unless noted, calls come from the whole dose curve; as a rule, active = well fitted inhibition curve with a large enough effect; inconclusive = small, poorly fitted or top-dose-only effect, or another doubt; inactive = no such curve, though single readings can be large or run the other way.

SMILES	CHX counter	Pf growth 96h	Pf growth 48h	Shiga inhibitor	NS1 inh
CN1CCc2c(sc(NC(=O)c3ccc4ccccc4c3)c2C(N)=O)C1	48.8	?	.	91.8	.
COc1ccccc1C(=O)Nc1ccc(C(=O)O)cc1	.	/	.	.	.
COc1ccccc1OCC(=O)Nc1ccc(Cl)cc1	24	.	.	51	.
CCOc1ccc(NC(=S)Nc2cccc3cnccc23)cc1	14	.	.	.	.
COc1cc(NC(=O)c2ccc3c(c2)S(=O)(=O)N=C2CCCCCN23)cc(OC)c1	/	.	?	/	/
Cc1cc(Cl)ccc1OCC(=O)Nc1ccccc1CO	24.9	.	13.1µM	49.7	.
Cc1cccc(NC(=O)Nc2ccncc2)c1	.	?	.	.	/
NNC(=O)c1cc(Br)cs1	.	.	.	32.6	.
CC(=O)O[C@@H]1CC[C@]2(C)C(=C[C@@H]([C@@H]3C=C4C[C@@H](OC(C)=O)CC[C@]4(C)C4=C3[C@H]3C[C@@H]5O[C@@]6(CC[C@H](C)CO6)[C@@H](C)[C@@H]5[C@@]3(C)CC4)C3=C2CC[C@@]2(C)[C@H]4[C@@H](C)[C@]5(CC[C@H](C)CO5)O[C@@H]4C[C@H]32)C1	/	/	/	/	.
C=C(C)COc1ccc(-c2ncnc(C(F)(F)F)c2-c2ccccc2)c(O)c1	.	1.65µM	1.65µM	.	.
CCCCC(=O)Nc1nnc(-c2ccco2)o1	.	.	.	.	/
CN(C)c1ccc(NC(=O)CCN2CCN(c3ccccn3)CC2)cc1	.	.	.	.	.
CC(=O)c1ccc2c3c(cccc13)C(=O)N(CCc1ccccc1)C2=O	32	.	.	49	?
CN(C)c1ccc(/C=C/c2cc[n+](C)c3ccccc23)cc1	26.7	?	1.04µM	.	.
CCN(CC)[C@@H](C)CN1c2ccccc2Sc2ccccc21	/	6.4µM	.	/	/
CCN(CC(=O)Nc1c(F)cccc1F)C(=O)CCCc1cccs1	/	.	?	/	/
CC(=O)NCCn1c(SCC(=O)NCc2ccco2)nc2ccccc2c1=O	.	4.7µM	.	.	.
Nc1nc2c(F)c(F)c(F)cc2s1	.	.	.	.	/
CC(C)Cc1ccc(CN2CCCC(NC(=O)c3nn(C)c(=O)c4ccccc34)C2)cc1 (stereo unspecified)	.	.	.	.	.
COc1ccc(C(=O)NNC(=S)NC(=O)c2ccco2)cc1	.	?	?	.	.
CCN=C1SC(C(=O)Nc2cccc(C(=O)O)c2)CC(=O)N1CC (stereo unspecified)	.	13.1µM	.	.	.
N#C/C(=C(/O)COC(=O)c1ccccc1O)c1nc2ccccc2s1	.	.	.	.	.
CCCc1cc(C(=O)Nc2ccc(C(C)=O)cc2)no1	42	?	.	82	?
COc1cc(C2CC(c3cccnc3)=NN2c2ccc(F)cc2)cc(OC)c1OC (stereo unspecified)	.	?	?	.	.
Clc1ccc(Cl)c2sc(N3CCOCC3)nc12	/	/	/	/	.
SMILES	CHX counter	Pf growth 96h	Pf growth 48h	Shiga inhibitor	NS1 inh
CN1c2ccccc2N(C)C1(C)c1ccccc1	.	.	2.3µM	.	?
O=C(OCc1nnc(-c2ccccc2)o1)c1ccccc1	29.5	.	.	89.6	.
CC(C)(C)c1cc(N)on1	.	.	.	.	.
Cc1ccc(OCc2cc(C(=O)N3CCC(C(O)C(C)C)CC3)no2)cc1C (stereo unspecified)	24	?	.	52	.
COc1cccc(-c2ccc(NC(=O)C3CCCN(Cc4cnc(N(C)C)s4)C3)cc2)c1 (stereo unspecified)	30	.	?	.	.
COc1ccc(NC(=S)NC2CCCC2)c(OC)c1	.	?	.	.	.
O=S(=O)(NCc1nnc2ccccn12)c1ccc(F)cc1	/	.	.	/	/
CCOC(=O)C1CCCN(CCC(=O)Nc2cccc(Cl)c2C)C1 (stereo unspecified)	.	.	.	.	.
Cc1nn(C)c(C)c1S(=O)(=O)N1CCC(C(=O)NCC2COc3ccccc3O2)CC1 (stereo unspecified)	.	?	/	.	.
Cc1cccc(NC(=O)NC2(C(=O)NCc3ccco3)CCCCC2)c1	.	?	.	.	.
Cn1c(N2CCN(C(c3ccccc3)c3ccccc3)CC2)nc2ccccc21	.	13µM	?	.	.
COc1cc(/C=C2/C(=O)N(c3ccc(C(=O)O)cc3)N=C2C)cc(OC)c1O	.	.	.	.	.
CCOC(=O)c1c(NC(=O)c2cccs2)sc2c1CCN(C(=O)OCC)C2	.	.	?	.	.
O=[N+]([O-])c1ccccc1OC/C(=N\O)c1ccccc1	14.8	.	.	41.0	.
COc1ccc(-n2nc(C(=O)NCC(=O)N3CCCC(C)C3)c3ccccc3c2=O)cc1 (stereo unspecified)	18.0	.	?	.	.
COC(=O)Cn1c(=NC(=O)CSC(C)=O)sc2ccccc21	.	?	.	.	.
Cc1cccc2cc(C(c3nnnn3C(C)(C)C)N(Cc3ccco3)CC3CCCO3)c(=O)[nH]c12 (stereo unspecified)	.	?	12µM	.	.
CC1CCCC(C)N1CCCNC(=O)c1cc2c(s1)-c1ccccc1OC2 (stereo unspecified)	.	.	?	.	.
COc1ccc(C2CC(=O)c3cnc(NC(=O)c4ccccc4)nc3C2)c(OC)c1 (stereo unspecified)	.	?	?	.	.
C=CCNC(=O)/C(=C/c1cn(-c2ccccc2)nc1-c1cccc([N+](=O)[O-])c1)NC(=O)c1ccccc1	.	4.15µM	?	.	.
Cc1cc(C=C2C(=O)N(C)C(=S)N(C)C2=O)c(C)n1-c1ccncc1	.	.	.	.	.
Fc1cccc(Cl)c1CSc1nnc(COc2cccc3cccnc23)o1	.	.	/	.	.
C=CCc1ccc(OCCCN2CCCC(C)C2)c(OC)c1 (stereo unspecified)	22	.	/	.	.
Cc1ccccc1C(=O)NNC(=O)c1ccc(F)cc1	20	.	.	.	.
Oc1ccccc1/C=N/Nc1cccc2cccnc12	29.6	.	.	101.0	.
SMILES	CHX counter	Pf growth 96h	Pf growth 48h	Shiga inhibitor	NS1 inh
C#CCOCCOCCOCCNc1nc(N2CCN(C(=O)CCCCCCCCCCNC(=O)[C@H]([C@@H](C)CC)n3cc(CCCCN=C(N)N)nn3)CC2)nc(N2CCN(C(=O)CCCCCCCCCCNC(=O)[C@H](CCCN=C(N)N)n3cc(C[C@@H](C)CC)nn3)CC2)n1	/	5.22µM	4.65µM	/	/
O=C(CCc1nnc2ccc(NCc3ccccc3)nn12)NCC1CCN(C2CCCC2)C1 (stereo unspecified)	.	?	.	.	.
COc1ccc(-n2nc(C(=O)NCC(=O)Nc3cc(Cl)c(OC)cc3OC)c3ccccc3c2=O)cc1	.	.	?	.	.
C=CCC1(CC=C)CCCN1C(=O)c1cc(COc2ccc(C)nc2)on1	21	.	?	78	.
CCOC(=O)CNc1nc(C(C)(C)C)nc2c1nnn2Cc1ccccc1	.	?	?	.	.
COC(=O)c1ccc2nc(NC(=O)CCS(=O)(=O)c3ccccc3)sc2c1	.	.	.	.	.
N#Cc1c(SCC(=O)Nc2ccc(Cl)cc2Cl)sc2c(O)cc(=O)[nH]c12	.	.	2.9µM	.	.
COc1ccc(-c2c[n+]3c4n2CCCCC4=C(c2ccccc2)C3)cc1	.	6.6µM	?	.	.
CC(c1nccs1)N(C)C(=O)CCc1nnc(-c2ccc(-c3ccccc3)cc2)o1 (stereo unspecified)	26	.	?	.	.
Fc1ccccc1CSc1ncn[nH]1	.	.	.	.	.
CC1(C)Cc2nc3nc(SCC(=O)Nc4ccccc4)nc(N)c3cc2CO1	.	.[5.75 µM]	.	.	.
O=C(c1ccc([N+](=O)[O-])cc1)N1CCN(c2ncc(Br)cn2)CC1	.	.	.	.	.
COC(=O)c1ccc(NC(=O)c2ccc3nccnc3c2)cc1	.	.	.	.	.
